This note sets out measurements from PubChem BioAssay (NCATS).

Inconclusive results are not listed. Active and inactive are the calls of the source. Unless noted, no rule for the calls is given here.

A short description of test [1]: qHTS profiling for inhibitors of Plasmodium falciparum (HB3) proliferation (AID 743324; active = well fitted curve in the direction sought with a large enough effect; an effect the other way counts as inactive or inconclusive;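 also: 100% = DMSO vehicle wells and 0% = artemisinin-treated control wells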). Particulars: Plasmodium falciparum HB3 blood-stage proliferation; at 28.7 µM (top of the series) unless noted. The procedure, abridged: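 P. falciparum HB3 grown in erythrocytes (0.3% parasitemia, 2.5% hematocrit final) with compound for 72 h at 37 C, 5% CO2. Parasite DNA detected by SYBR Green after saponin/triton lysis overnight; normalized to 0.29 uM artemisinin and DMSO.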
In general terms: In qHTS, concentration-response curves come from the screen itself.

A short description of test [2]: qHTS profiling of the MIPE4 collection as inhibitors of Plasmodium falciparum (3D7) proliferation (AID 743344).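 Also: scaled between DMSO vehicle wells and 0.29 µM artemisinin as full inhibition.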 The following applies: P. falciparum 3D7 in erythrocytes, SYBR Green DNA fluorescence, 72 h; at 28.5 µM (top of the series) unless noted. The procedure, abridged: (§1)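 Erythrocytes infected with P. falciparum (0.3% parasitemia, 2.5% hematocrit) incubated with compounds 72 h at 37 C, 5% CO2. Lysis with saponin/Triton buffer containing SYBR Green I, overnight at room temperature in the dark; DNA fluorescence (485/535 nm) normalised to 0.29 uM artemisinin and DMSO.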

Test [3] in a line: qHTS profiling of the MIPE4 collection as inhibitors of Plasmodium falciparum (DD2) proliferation (AID 743345). The following applies: P. falciparum Dd2 in erythrocytes, SYBR Green DNA, 72 h; at 28.5 µM (top of the series) unless noted. The essentials:
as §1

Test [4] can be described thus: qHTS profiling of the MIPE4 collection as inhibitors of Plasmodium falciparum (HB3) proliferation (AID 743347).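 Also: plate controls were DMSO vehicle wells for no effect and artemisinin wells for full effect.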 The following applies: P. falciparum HB3 in erythrocytes, SYBR Green DNA, 72 h; at 28.5 µM (top of the series) unless noted. The essentials: as §1
Test [5] is described as follows: High-throughput drug toxicity screening in the BPDCN cell line Gen2.2 (AID 1224824).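 Also: cells exposed to compounds for 48 h before reading.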 Particulars: Gen2.2 BPDCN cells; at 45.8 µM (top of the series) unless noted. The essentials: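 Readout is ATP luminescence from Gen2.2 cells after two days of drug exposure in serum-containing medium at 37 °C. Values express percent activity, with vehicle defining full signal and 9.2 uM bortezomib defining zero.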

The nature of test [6]: High-throughput drug toxicity screening in the BPDCN cell line Cal-1 (AID 1224825). The following applies: Cal-1 BPDCN cell viability, qHTS; at 45.8 µM (top of the series) unless noted. The essentials:
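Cal-1 cells, 500 per well in phenol-red-free RPMI with 10% FBS, exposed to compounds for 48 hours at 37C, 5% CO2. Viability read by CellTiter-Glo luminescence; percent activity normalized to DMSO (100%) and 9.2 uM bortezomib final (0%).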

A short description of test [7]: qHTS assay for measurement of the activity of small molecule inhibitors on Zika virus induced Caspase-3 activity in human iPSC derived neural progenitor cells (hNPCs) (AID 1224857; active = well fitted curve in the direction sought with a large enough effect; an effect the other way counts as inactive or inconclusive; also: % of control where 0% means no effect; nearly all actives have a fitted effect of over 65% in size). The procedure, abridged:
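In medium with heparin 2 ug/ml and cyclopamine 2 uM, hNPCs (350 cells/well) received compound for one hour and then Zika virus at 2 FFU/cell; caspase activity was measured by Caspase-Glo 3/7 luminescence 6 h post-infection.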

Test [8] can be described thus: qHTS assay for measurement of the activity of small molecule inhibitors on Zika virus induced Caspase-3 activity in human astrocytoma cells (AID 1224859; active = well fitted curve in the direction sought with a large enough effect; an effect the other way counts as inactive or inconclusive;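 also: plate controls were ZIKV-infected untreated cells for no effect and uninfected cells for full effect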). The procedure, abridged:
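A cell-based luminescent caspase-3/7 assay used SNB-19 cells infected with ZIKV (2 FFU/cell) for 6 h following 1 h compound pretreatment.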

Test [9] in a line: qHTS Screen of the MIPE 4.0 Collection Against Ewings Sarcoma (RDES) (AID 1259252; active = well fitted curve in the direction sought with a large enough effect; an effect the other way counts as inactive or inconclusive; also: nearly all actives have a fitted effect of over 35% in size; also: potency is read from the fitted curve at half-maximal effect). The procedure, abridged: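 Log-phase cells in RPMI with 5% FBS attached for 4 h, then received compounds as a titration for 48 h at 37C, 5% CO2. Viability was read by CellTiter-Glo luminescence and normalized to DMSO and no-cell wells.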
Test [10] in a line: qHTS profiling of the MIPE4 collection as inhibitors of Plasmodium falciparum (DD2) proliferation (Rep 2) (AID 743346). The following applies: P. falciparum Dd2 in erythrocytes, SYBR Green DNA, 72 h; at 28.5 µM (top of the series) unless noted. The essentials: as §1

Take `O=C1C(CCC(O)c2ccc(F)cc2)C(c2ccc(O)cc2)N1c1ccc(F)cc1` (stereo not given): in test [1], the remaining proliferation (% of control), lower = more inhibition came out at 64.8%. Also, the parasite growth, % of DMSO control in test [2] was 33.5%. Also, the parasite growth remaining, % of DMSO control (lower = more inhibition) in [3] turned out to be 77%. Also, the growth, % of control in [4] stood at 33.2%. Also, in test [5], the cell viability, % of control (lower = more cytotoxic) came out at 88.9%. The viability (% of control) in test [6] is 93.3%. The Potency entry in [7], in [8] and in test [9] was “inactive” each time.
As for `CCCCn1c(=O)n(Cc2ccccc2F)c(=O)c2[nH]c(Cc3ccc(NC(C)=O)cc3)nc21`, in test [1], the remaining proliferation (% of control), lower = more inhibition was 30.8%. The parasite growth, % of DMSO control in [2] turned out to be 115%. The molecule further returned a parasite growth remaining, % of DMSO control (lower = more inhibition) in test [3] of 85.9%. The same molecule registered a parasite growth, % of control (lower = inhibition) in test [10] of 43.7%. In [4], the growth, % of control was 314%. Further, the cell viability, % of control (lower = more cytotoxic) in [5] is 50.4%. The same molecule came in with a viability (% of control) in [6] of 86%. Moreover, the Potency result in test [7], in test [8] and in test [9] was “inactive” in each case.
As for `CCCCc1ccc(NS(=O)(=O)c2ccc(C)c(C(=O)N3CCN(c4cccc(C)c4C)CC3)c2)cc1`, the remaining proliferation (% of control), lower = more inhibition in test [1] turned out to be 92.7%. This molecule also yielded a parasite growth, % of DMSO control in test [2] of 232%. The parasite growth remaining, % of DMSO control (lower = more inhibition) in [3] was 99.3%. For the same molecule, in test [10], the parasite growth, % of control (lower = inhibition) worked out at 59.2%. For the same molecule, the growth, % of control in test [4] came to 257%. In addition, the cell viability, % of control (lower = more cytotoxic) in [5] came out at 425%. This molecule also came in with a viability (% of control) in [6] of 99.3%. Besides, the Potency entry in test [7], in test [8] and in [9] was “inactive” each time.
As to `NC(=O)c1ncn([C@@H]2O[C@H](CO)[C@@H](O)[C@@H]2O)n1`, the cell viability, % of control (lower = more cytotoxic) in test [5] was determined as 109%. Besides, the viability (% of control) in [6] is 73.5%. Further, the Potency entry in test [7], in test [8] and in [9] was “inactive” each time.
As for `CC(=O)N1CCN(c2ccc(OCc3nn(C)c(C)c3-c3cccc4c(CCCOc5cc(C)c(Cl)c(C)c5)c(C(=O)O)n(Cc5cccnc5)c34)cc2)CC1`, the parasite growth, % of DMSO control in test [2] is 5.72%. This molecule registered a parasite growth remaining, % of DMSO control (lower = more inhibition) in test [3] of 15.1%. Further, the parasite growth, % of control (lower = inhibition) in test [10] came to 13.7%. The molecule also had a growth, % of control in [4] of 6.27%. Besides, the cell viability, % of control (lower = more cytotoxic) in [5] is 7.74%. This molecule gave a viability (% of control) in [6] of 2.47%. The Potency result in [7] and in test [8] was “inactive” in each case. Further, the Potency in [9] was 20.9 µM (active).
Molecule `CCNC(=O)Nc1ccc(Oc2ncnc(N)c2C=NOC)cc1Cl` displayed a parasite growth, % of DMSO control in [2] of 71.9%. Further, the parasite growth remaining, % of DMSO control (lower = more inhibition) in [3] worked out at 81.9%. The parasite growth, % of control (lower = inhibition) in [10] was determined as 67%. Further, the growth, % of control in test [4] amounted to 50.6%. Moreover, the cell viability, % of control (lower = more cytotoxic) in [5] was found to be 52.6%. The same molecule displayed a viability (% of control) in test [6] of 17%. Further, the Potency entry in [7] and in test [8] was “inactive” each time. Also, in test [9], the Potency is 8.33 µM (active).
With `CN1CCN(c2ncc(-c3cc(Cl)cc(Cl)c3Cl)c(N)n2)CC1`, the cell viability, % of control (lower = more cytotoxic) in test [5] turned out to be 54.8%. In test [6], the viability (% of control) came out at 22.1%. Also, the Potency entry in test [7], in test [8] and in test [9] was “inactive” throughout.
In the case of `O=C1CN2Cc3c(ccc(Cl)c3Cl)N=C2N1`, in test [1], the remaining proliferation (% of control), lower = more inhibition amounted to 46.3%. Besides, the parasite growth, % of DMSO control in test [2] was determined as 82.8%. In test [3], this molecule showed a parasite growth remaining, % of DMSO control (lower = more inhibition) of 91.6%. For the same molecule, the parasite growth, % of control (lower = inhibition) in [10] came out at 85.1%. Also, in test [4], the growth, % of control was found to be 85.4%. Besides, the cell viability, % of control (lower = more cytotoxic) in test [5] is 198%. For the same molecule, the viability (% of control) in [6] worked out at 96.9%. Further, the Potency entry in [7] and in test [8] was “inactive” throughout. In addition, the Potency in [9] was 23.5 µM (active).
For the molecule `CN(C)CCN(C)C(=O)c1ccc(NC(=O)Nc2ccc(-c3nc(N4CCOCC4)c4ccn(CC(F)(F)F)c4n3)cc2)cc1`, the remaining proliferation (% of control), lower = more inhibition in [1] is -1%. In addition, in test [3], the parasite growth remaining, % of DMSO control (lower = more inhibition) turned out to be 8.31%. The same molecule gave a parasite growth, % of control (lower = inhibition) in [10] of 20.5%. Moreover, in test [4], the growth, % of control amounted to 5.21%. Further, in test [5], the cell viability, % of control (lower = more cytotoxic) was 4.33%. Moreover, in test [6], the viability (% of control) was determined as 3.29%. Further, the Potency entry in test [7] and in test [8] was “inactive” in each case. The Potency in test [9] is 0.0187 µM (active).
`CCCCOCCOc1nc(-c2ccc(C(=O)O)c(F)c2)sc1C`: the remaining proliferation (% of control), lower = more inhibition in test [1] was 57%. This molecule had a parasite growth, % of DMSO control in test [2] of 81.5%. Also, the parasite growth remaining, % of DMSO control (lower = more inhibition) in test [3] stood at 98.4%. The molecule further registered a parasite growth, % of control (lower = inhibition) in [10] of 80.5%. In test [4], the growth, % of control came to 85%. For the same molecule, the cell viability, % of control (lower = more cytotoxic) in [5] was determined as 594%. The molecule also came in with a viability (% of control) in [6] of 73.8%. Moreover, the Potency entry in [7] and in test [8] was “inactive” throughout. The Potency in [9] is 20.9 µM (active).
Consider `CC(C)n1c(C=C[C@H](O)C[C@H](O)CC(=O)O)c(-c2ccc(F)cc2)c2ccccc21`, for which, in test [5], the cell viability, % of control (lower = more cytotoxic) was 9.81%. The viability (% of control) in test [6] was 66.9%. In addition, the Potency result in [7] and in [8] was “inactive” throughout.
